TDP1 cell CPT: qHTS for Inhibitors of human tyrosyl-DNA phosphodiesterase 1 (TDP1): qHTS in cells in presence of CPT; chicken DT40 Tdp1-/-;hTDP1 cells + 20 nM CPT, ATP luminescence, 48 h; Potency, µM (highest dose often 46.2 µM), for the others: top-dose activity change, negative = growth inhibition, hits mostly inhibitors; 420,000 tested, 12% active; note: nearly all actives have a fitted effect of over 55% in size
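Chicken DT40 Tdp1-/- cells complemented with human TDP1, 400 cells/well, exposed to compounds plus 20 nM camptothecin for at least 48 h at 37 C; viability read as ATP content by CellTiter-Glo luminescence.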
TDP1 inh: qHTS Assay for Inhibitors of Tyrosyl-DNA Phosphodiesterase (TDP1); recombinant TDP1, AlphaScreen DNA substrate cleavage; Tyrosyl-DNA phosphodiesterase 1 (Homo sapiens), Q9NUW8; 350,000 tested, 0.28% active; Potency, µM (series often up to 130 µM), for the others: at the highest dose activity change, negative = inhibition, usual class: inhibitors; note: nearly all actives have a fitted effect of over 40% in size
Target sequence (Q9NUW8 whole entry, looked up): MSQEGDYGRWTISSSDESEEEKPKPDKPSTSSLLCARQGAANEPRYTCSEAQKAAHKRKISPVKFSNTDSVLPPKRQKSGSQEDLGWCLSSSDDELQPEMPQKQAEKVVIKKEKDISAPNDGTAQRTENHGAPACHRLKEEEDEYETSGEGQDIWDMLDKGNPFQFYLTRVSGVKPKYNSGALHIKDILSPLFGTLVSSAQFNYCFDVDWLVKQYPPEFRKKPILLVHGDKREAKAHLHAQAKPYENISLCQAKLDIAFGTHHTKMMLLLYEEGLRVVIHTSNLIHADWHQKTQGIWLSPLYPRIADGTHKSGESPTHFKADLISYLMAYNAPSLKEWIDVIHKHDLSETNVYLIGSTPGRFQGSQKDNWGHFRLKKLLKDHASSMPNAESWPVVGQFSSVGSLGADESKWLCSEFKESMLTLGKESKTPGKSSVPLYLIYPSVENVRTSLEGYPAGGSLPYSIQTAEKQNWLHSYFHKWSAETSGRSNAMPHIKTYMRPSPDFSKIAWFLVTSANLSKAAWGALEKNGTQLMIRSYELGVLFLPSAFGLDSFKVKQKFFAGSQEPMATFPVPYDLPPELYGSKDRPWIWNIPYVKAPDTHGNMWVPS
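Recombinant E. coli-expressed Tdp1 (1 nM) preincubated with compound 15 min at RT, then 5'-biotin/3'-phosphotyrosine-FITC DNA substrate (15 nM) added for 5 min. AlphaScreen beads (10 ug/ml) added, 10 min RT; tyrosine-FITC cleavage read as signal loss.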
RORg inh: qHTS for inhibitors of ROR gamma transcriptional activity. Nuclear receptor ROR-gamma (Mus musculus), P51450. Drosophila S2 Gal4-RORgamma UAS-luciferase reporter, 20 h. Potency, µM (top dose mostly 53.6 µM), inactives show at the top dose activity change, negative = inhibition, actives largely listed as inhibitors. 310,000 tested, 5.4% active. AID 2551, 2010; note: nearly all actives have a fitted effect of over 60% in size
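Compounds are pin-transferred onto Drosophila Schneider cells expressing a copper-inducible Gal4–ROR gamma transactivation domain fusion. After 1 hr, copper sulfate is added to 700 uM final; luciferase is read 20 hr later.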
VP16 counter: VP16 counterscreen qHTS for inhibitors of ROR gamma transcriptional activity. AID 2546, 2010. 310,000 tested, 3.5% active. Potency, µM (titrated, usually from 53.6 µM), without a hit: top-dose activity, negative = inhibition, hits mostly inhibitors. Drosophila S2 Gal4-VP16 UAS-luciferase, luminescence, 20 h;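 note: Gal4-VP16 expression switched on by copper sulfate through the metallothionein promoter; nearly all actives have a fitted effect of over 50% in size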
DT40 TDP1 no CPT: qHTS for Inhibitors of human tyrosyl-DNA phosphodiesterase 1 (TDP1): qHTS in cells in absence of CPT. DT40 Tdp1-/- hTDP1 cells, no CPT, ATP luminescence, 48 h. Potency, µM (top dose mostly 46.2 µM), inactives show at the top dose activity change, negative = growth inhibition, hits mostly inhibitors. 420,000 tested, 15% active. AID 686978, 2013; note: nearly all actives have a fitted effect of over 55% in size
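Cells were dispensed at 400 per well, compounds added by pin tool, plates incubated ≥48 hr at 37 °C, then CellTiter-Glo added for 30 min at room temperature before luminescence reading. Line: DT40 Tdp1-/- complemented with hTDP1; camptothecin omitted.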
* = called active by the depositor; ? = inconclusive; . = not tested or not shown; [ ] = remark or other dose. Most compounds without a hit are left out; they make up all but 19% or so of the library. Calls come from the whole dose curve; as a rule, active = well fitted curve in the direction sought with a large enough effect; inconclusive = small, poorly fitted or top-dose-only effect, or another doubt; inactive = no such curve, though single readings can be large; an effect the other way counts as inactive or inconclusive. % is set by controls: 0 for no effect and ±100 for the full control effect; potency is the fitted concentration of half-maximal effect.

SMILES | TDP1 cell CPT | TDP1 inh | RORg inh | VP16 counter | DT40 TDP1 no CPT
COc1ccc(NC(=O)COC(=O)c2cc(OC)c(OC)c(OC)c2)c([N+](=O)[O-])c1 | -10% | -4% | -6% | -4% | 20%
CC(C)n1nnnc1C1c2ccccc2C(=O)N1CCc1ccc(O)cc1 (configuration not stated) | -3% | . | . | . | -24%
COc1ccc(-c2nnc(SCC(=O)Nc3ncc(C(F)(F)F)cc3Cl)n2CC(C)C)cc1 | -26% | 2% | -42% | -16% | -26%
CO[C@H]1COC(=O)[C@@H](C)COC(=O)[C@@H](OCc2ccccc2)/C=C\[C@@H]1C | . | 2%[21 µM] | -17%[10 µM] | 22%[10 µM] | .
C=CCN(c1ccc(F)cc1)S(=O)(=O)c1cc(C(=O)NC2CCC(O)CC2)ccc1Cl (configuration not stated) | ? | 2% | . | . | -28%
CCN(Cc1ccccc1)c1c(C(=O)O)cnc2c1cnn2C | 14% | -4% | -22% | 2% | 21%
CCOCCn1c(SCc2ccc(C)cc2)nc2c1c(=O)[nH]c(=O)n2C | 13µM* | 1% | -9% | 6% | ?
COc1cc(OC)cc(C(=O)NCC2CCCN(Cc3ccc(SC)cc3)C2)c1 (configuration not stated) | ? | . | -2% | -1% | 16µM*
O=C(O)c1ccc(NC(=O)c2cn(-c3ccccc3)nc2-c2ccc(F)cc2)cc1 | ? | 8% | 36% | -4% | ?
c1cncc(CSc2ccc(-c3ccc4c(c3)OCO4)nn2)c1 | ? | 7% | ? | -18% | 16µM*
O=S(Cc1cc(Sc2ccccc2)nc(-c2ccccc2)n1)c1ccccc1 (configuration not stated) | ? | 1% | -40% | 1% | 16µM*
COc1ccccc1C(=O)Nc1cc2c(cc1N1CCOCC1)n(C)c(=O)n2C | -20% | 0% | . | . | -4%
FC(F)(F)c1cccc(Cc2noc(CN3CCC(c4ccncc4)CC3)n2)c1 | 5.8µM* | 8% | -86% | ? | 7.3µM*
CC(C)(C)CN1CCN(CC#Cc2ccccc2)CC1CCO (configuration not stated) | ? | 3% | -18% | 5% | 10µM*
CCN(CC)CCCNC(=O)c1[nH]c2ccccc2c1Sc1ccc(Cl)cc1 | ? | . | -44% | -10% | 15µM*
Cc1ccc(-c2nc3ccccc3[nH]2)cc1NC(=O)COc1ccccc1[N+](=O)[O-] | 15µM* | -10% | . | . | ?
NC1(C(=O)O)CCCC1 | 2% | 2% | 4% | -17% | -3%
Cc1ccc(C)c(NC(=S)NNC(=O)c2ccc(Br)o2)c1 | ? | 10% | ? | -22% | ?
CC(C)(C)NC(=O)C(c1ccsc1)N(CCc1ccccc1)C(=O)Cn1nnc2ccccc21 (configuration not stated) | ? | 0% | 11% | -8% | -30%
Cc1ccccc1NC(=O)c1sc(NC(=O)COc2ccccc2)c(C#N)c1C | ? | 3% | 34% | -17% | 18µM*
Cc1nn(CC(=O)NC(C)c2ccccc2)c(=O)c2ccccc12 (configuration not stated) | -9% | -1% | 6% | 1% | -2%
Cc1ccc(-c2nc(CSCC(=O)Nc3cc(C)on3)c(C)o2)cc1 | -15% | 1% | ? | 6.3µM* | -29%
COc1cccc(CNc2nc(Cl)nc3nc[nH]c23)c1 | 16µM* | 0% | . | . | 7.9µM*
CCn1c(SCC(=O)N=Nc2c(O)[nH]c3ccccc23)nc2ccccc21 | 16µM* | 8% | -3% | -3% | 16µM*
Cc1ccc(C)c(CN2C(=O)c3ccccc3S(=O)(=O)c3ccc(C(=O)N4CCN(Cc5ccccc5)CC4)cc32)c1 | 6.5µM* | 5% | . | . | 6.5µM*

Compound activity from PubChem.
